USP30 inh – blocks human USP30 ubiquitin-rhodamine cleavage | Q70CQ3 | purified USP30, Ub-rhodamine cleavage fluorescence | inhibition, % at 25 µM | 47,000 tested, 5.3% active | AID 1645860
USP10 block – human USP10 deubiquitinase inhibition | Q14694 | purified USP10, Ub-rhodamine fluorescence, 60 min | inhibition, % at 20 µM | 47,000 tested, 1.1% active | AID 1645856
USP17 inh – human USP17-like deubiquitinase inhibition. A8MUK1. purified USP17, Ub-rhodamine cleavage fluorescence, 3 h. inhibition, % at 50 µM. 47,000 tested, 6.5% active. AID 1645855
USP28 inh – blocks human USP28 ubiquitin-rhodamine cleavage. Q96RU2. purified USP28, Ub-rhodamine cleavage fluorescence, 30 min. inhibition, % at 25 µM. 47,000 tested, 3% active
USP8 inh – inhibitors of human USP8 deubiquitinase; AID 1645853; P40818; inhibition, % at 20 µM; purified USP8, Ub-rhodamine cleavage fluorescence, 30 min; 47,000 tested, 4.2% active
* hit, by the source's call. An excerpt weighted towards active compounds, which were near 13% of everything screened. Rule as the data show it: active = inhibition above about 30%; inactive = the rest.

What do the screens show for `Cc1nc2nc(CN(C(=O)COc3ccccc3)c3ccccc3)nn2c(C)c1Cl`?
USP30 inh: 36.4*; USP10 block: 1.9; USP17 inh: 4.3; USP28 inh: 9.2; USP8 inh: 11.8

Results for NC(=O)c1nc(Nc2ccccc2)sc1N ?
USP30 inh: -16.5; USP10 block: -2.6; USP17 inh: -6.2; USP28 inh: -6.7; USP8 inh: -4.8

Results for CCOC(=O)C1CCN(Cc2nc3ccc([N+](=O)[O-])cc3c(=O)n2-c2cc(OC)cc(OC)c2)CC1 ?
USP30 inh: -10.4; USP10 block: 6.4; USP17 inh: 17.9; USP28 inh: 0.2; USP8 inh: -134.7

Results for CN(C1CCCCC1)S(=O)(=O)N1CCCC(C(=O)NCc2ccc(F)cc2)C1 (stereo unspecified) ?
USP30 inh: 14.5; USP10 block: -0.2; USP17 inh: 5.8; USP28 inh: 0.6; USP8 inh: 20.6

What do the screens show for `CCN1CCN(c2nc(-c3cnc(N4CCCCC4)nc3C)cc(=O)[nH]2)CC1`?
USP30 inh: 1.1; USP10 block: 0.0; USP17 inh: -0.8; USP28 inh: 3.8; USP8 inh: 9.4

What do the screens show for `Cc1nc(SCc2ccc(Cl)cc2Cl)c2oc3ccccc3c2n1`?
USP30 inh: 24.5; USP10 block: 0.1; USP17 inh: 18.1; USP28 inh: 10.3; USP8 inh: 22.4

How did O=C(COC(=O)C1CCCN1S(=O)(=O)c1ccc(Cl)cc1)Nc1ccc2c(c1)OCO2 (stereo unspecified) do in these assays?
USP30 inh: 33.1*; USP10 block: 8.2; USP17 inh: 22.4; USP28 inh: 30.0; USP8 inh: 19.8

How did CCN(CC)C(=O)CSc1nnc2c3c(c(C#N)c(Nc4ccccc4)n12)CC(C)(C)OC3 do in these assays?
USP30 inh: -7.5; USP10 block: 0.1; USP28 inh: -0.9; USP8 inh: -15.4

What do the screens show for `O=C1CC(c2cc3c(cc2Br)OCO3)c2cc3c(cc2N1)OCCO3` (stereo unspecified)?
USP30 inh: 17.9; USP10 block: 40.4*; USP17 inh: 66.9*; USP28 inh: 10.6; USP8 inh: 4.3

Results for CC(C)C(NC(=O)c1ccccc1Cl)C(=O)OCC(=O)NCc1ccc2c(c1)OCO2 (stereo unspecified) ?
USP30 inh: -0.4; USP10 block: 0.3; USP17 inh: -5.4; USP28 inh: -2.6; USP8 inh: 1.5

Results for O=[N+]([O-])c1ccc2[nH]cc(S(=O)(=O)Nc3ccc(Cl)cc3)c2c1 ?
USP30 inh: 3.6; USP10 block: 9.6; USP17 inh: -7.4; USP28 inh: 5.1; USP8 inh: -58.7

How did COc1ccc(-c2cc3nc(NCCc4ccc(S(N)(=O)=O)cc4)ccn3n2)cc1 do in these assays?
USP30 inh: 9.7; USP10 block: -4.7; USP17 inh: 40.8*; USP28 inh: 16.8; USP8 inh: -62.9

What do the screens show for `c1ccc(Cc2nn3c(-c4cccnc4)nnc3c3ccccc23)cc1`?
USP30 inh: 7.6; USP10 block: 1.8; USP17 inh: 61.9*; USP28 inh: 4.3; USP8 inh: 2.3

Results for O=C1CCSc2ccc(Cl)cc2N1Cc1cccc(F)c1 ?
USP30 inh: 34.3*; USP10 block: 4.9; USP17 inh: 17.7; USP28 inh: 36.6*; USP8 inh: 8.4

How did COc1ccc(C(=O)Nc2ccc3nc(C)c(C)nc3c2)cc1 do in these assays?
USP30 inh: -9.8; USP10 block: 0.1; USP17 inh: -4.9; USP28 inh: 21.4; USP8 inh: -7.5

How did O=C(Nc1cccc2ccccc12)C1CCN(c2ccc(-c3ccc(F)cc3)nn2)CC1 do in these assays?
USP10 block: 20.1; USP17 inh: 44.1*; USP8 inh: 3.1

Results for Cc1ccc(C(=O)O)cc1NC(=O)C(Sc1cccc(NC(=O)c2ccccc2C)c1)c1ccccc1 (stereo unspecified) ?
USP30 inh: 78.4*; USP10 block: 37.4*; USP17 inh: 91.7*; USP28 inh: 54.8*; USP8 inh: 27.1

Results for COc1ccc(CCn2cnc3c4ccccc4n(C)c3c2=O)cc1 ?
USP30 inh: 19.0; USP10 block: 0.2; USP17 inh: 12.3; USP28 inh: 5.7; USP8 inh: 2.3

How did O=C(COC(=O)C(Cc1c[nH]c2ccccc12)NC(=O)c1ccccc1Cl)Nc1cc(F)ccc1F (stereo unspecified) do in these assays?
USP30 inh: 16.1; USP10 block: 11.7; USP17 inh: 31.7*; USP28 inh: 21.7; USP8 inh: 4.5

Results for Cc1cccc(C(=O)Nc2noc3nc(C)ccc23)c1 ?
USP10 block: 2.8; USP17 inh: 35.8*; USP8 inh: 2.9

How did O=C(Nc1cccc2cnccc12)N1CCCCCC1 do in these assays?
USP30 inh: 4.5; USP10 block: 2.1; USP17 inh: 33.6*; USP28 inh: 10.1; USP8 inh: 3.7

How did Cc1cc(C(=O)N2C[C@H]3C[C@H]4[C@](C2)(CN(Cc2cccc(Cl)c2)S4(=O)=O)O3)no1 do in these assays?
USP30 inh: -4.9; USP10 block: -0.7; USP17 inh: -5.0; USP28 inh: -9.5; USP8 inh: -14.2

Results for O=C(CN1C(=O)C(c2ccccc2)Oc2cccnc21)NCCCN1CCCCCC1 (stereo unspecified) ?
USP30 inh: -61.1; USP10 block: -5.4; USP17 inh: 40.9*; USP28 inh: -15.2; USP8 inh: -16.3

How did Cc1cn2nc(N3CCC(C4CCCCCN4C(N)=O)CC3)sc2n1 (stereo unspecified) do in these assays?
USP30 inh: 10.1; USP10 block: 0.9; USP17 inh: 12.0; USP28 inh: 6.2; USP8 inh: 16.4

How did CC(OC(=O)c1c2c(nc3ccccc13)CCCCC2)C(=O)Nc1ccc2ccccc2c1 (stereo unspecified) do in these assays?
USP30 inh: 27.3; USP10 block: 13.1; USP17 inh: 63.3*; USP28 inh: 44.3*; USP8 inh: 34.8*

Results for CC1CS(=O)(=O)N(c2ccc(C(=O)NCc3ccccc3F)cc2)C1=O (stereo unspecified) ?
USP30 inh: 1.2; USP10 block: 0.3; USP17 inh: 1.0; USP28 inh: -0.2; USP8 inh: -2.8

Results for COc1ccc(-c2nc(C3CC3)nc3c2CCNCC3)cc1 ?
USP30 inh: 17.0; USP10 block: -0.6; USP17 inh: -13.9; USP28 inh: -9.1; USP8 inh: 0.5

Results for CN(CCc1ccccc1)c1nccc(N2CCN(C(=O)c3cccc(C#N)c3)CC2)n1 ?
USP30 inh: 4.2; USP10 block: 1.8; USP17 inh: -9.4; USP28 inh: 0.1; USP8 inh: -5.8

What do the screens show for `CC(C)=CCc1c(O)cc2c(c1C)OC(=O)c1c(C)c(Cl)c(O)c(CO)c1O2`?
USP30 inh: 38.7*; USP10 block: 47.9*; USP17 inh: 37.3*; USP28 inh: 48.5*; USP8 inh: 10.2

Results for O=C(CSc1nnc2n1CCCCC2)Nc1ccc2[nH]c(=O)[nH]c2c1 ?
USP30 inh: 28.1; USP10 block: -0.2; USP17 inh: 68.1*; USP28 inh: 33.0*; USP8 inh: -22.2

Bioassay records deposited in PubChem by Buhrlage Lab, Dana-Farber Cancer Institute and Novartis Institutes for BioMedical Research (Cambridge, Mass).
